Test results: PubChem BioAssay AID1117288 (Broad Institute, 2014)
Results with a measured potency or affinity are listed apart. Records with an inconclusive call do not appear. The source made the active and inactive calls.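 How the source made its calls: active means compound whose fitted half-inhibition dose sits at or below twice its top tested dose in every test run; inconclusive means test runs disagree, or every run is unclear; inactive means inactive in every test run.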

Biological target: Leucyl-cystinyl aminopeptidase (Mus musculus) (UniProt Q8C129)
Sequence (Q8C129 whole entry, looked up): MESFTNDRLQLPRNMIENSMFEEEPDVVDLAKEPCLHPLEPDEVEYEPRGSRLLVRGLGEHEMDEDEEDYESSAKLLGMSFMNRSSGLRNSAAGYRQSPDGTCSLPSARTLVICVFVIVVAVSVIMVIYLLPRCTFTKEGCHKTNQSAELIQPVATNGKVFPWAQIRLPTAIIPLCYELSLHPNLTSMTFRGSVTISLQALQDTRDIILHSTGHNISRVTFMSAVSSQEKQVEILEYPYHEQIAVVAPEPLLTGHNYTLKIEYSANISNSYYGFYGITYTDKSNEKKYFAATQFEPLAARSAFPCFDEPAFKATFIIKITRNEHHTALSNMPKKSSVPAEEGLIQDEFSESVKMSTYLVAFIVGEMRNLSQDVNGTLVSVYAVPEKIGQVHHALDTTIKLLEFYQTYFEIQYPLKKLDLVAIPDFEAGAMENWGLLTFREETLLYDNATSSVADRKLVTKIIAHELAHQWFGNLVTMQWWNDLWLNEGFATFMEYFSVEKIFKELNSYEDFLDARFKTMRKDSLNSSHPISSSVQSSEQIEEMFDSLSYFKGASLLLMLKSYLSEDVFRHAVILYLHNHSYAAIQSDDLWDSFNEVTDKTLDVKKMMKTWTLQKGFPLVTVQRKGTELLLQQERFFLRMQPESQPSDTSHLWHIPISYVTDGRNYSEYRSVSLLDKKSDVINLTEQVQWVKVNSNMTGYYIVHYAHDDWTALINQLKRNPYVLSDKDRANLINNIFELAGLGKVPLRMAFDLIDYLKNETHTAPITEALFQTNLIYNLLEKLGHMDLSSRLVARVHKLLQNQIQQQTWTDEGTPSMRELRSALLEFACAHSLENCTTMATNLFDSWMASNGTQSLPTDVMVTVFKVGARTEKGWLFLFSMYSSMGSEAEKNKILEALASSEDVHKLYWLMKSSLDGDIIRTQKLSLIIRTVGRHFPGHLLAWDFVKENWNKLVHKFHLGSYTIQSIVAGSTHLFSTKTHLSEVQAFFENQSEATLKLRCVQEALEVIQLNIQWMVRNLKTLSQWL
Test: mouse IRAP aminopeptidase activity inhibition – biochemical, dry powder samples, set 3, selectivity assay for ERAP1 modulator project, dose response (AID 1117288)
Settings: purified IRAP enzyme, Leu-AMC fluorescence, 1 h; series mostly up to 50 µM; activity change, negative = inhibition: at the top concentration

Activity change, negative = inhibition, inactive:
O=C(O)c1cccc(S(=O)(=O)Nc2cc(C(F)(F)F)ccc2N2CCCCC2)c1 22.7%
Cc1ccc(C(=O)O)cc1S(=O)(=O)Nc1cc(C(F)(F)F)ccc1N1CCCCC1 -2.16%
COc1ccc(C(=O)O)cc1S(=O)(=O)Nc1ccccc1N1CCCCC1 3.15%
COc1ccc(C(=O)O)cc1S(=O)(=O)Nc1ccc(N2CCCCC2)cc1C(F)(F)F 9.65%
O=C(O)c1ccc(Cl)c(S(=O)(=O)Nc2cc(C(F)(F)F)ccc2N2CCCCC2)c1 17.3%
Cc1ccc(S(=O)(=O)Nc2cc(C(F)(F)F)ccc2N2CCCCC2)cc1C(=O)O 0.616%
O=C(O)c1ccc(Br)c(S(=O)(=O)Nc2cc(C(F)(F)F)ccc2N2CCCCC2)c1 -5.39%
COc1ccc(C(=O)O)cc1S(=O)(=O)Nc1cc(F)ccc1N1CCCCC1 13.7%
COc1ccc(C(=O)O)cc1S(=O)(=O)Nc1cc(C)ccc1N1CCCCC1 -13.8%
COc1ccc(C(=O)O)cc1S(=O)(=O)N(C)c1cc(C(F)(F)F)ccc1N1CCCCC1 5.09%
COc1ccc(C(=O)O)cc1S(=O)(=O)Nc1cc(C(F)(F)F)ccc1N1CCN(C)CC1 26.8%
COc1ccc(C(=O)O)cc1S(=O)(=O)Nc1cc(C(F)(F)F)ccc1N1CCOCC1 28.6%
COc1ccc(C(=O)O)cc1S(=O)(=O)Nc1cccc(N2CCCCC2)c1C(F)(F)F 13.9%
COC(=O)c1ccc(OC)c(S(=O)(=O)Nc2cc(C(F)(F)F)ccc2N2CCCCC2)c1 16.9%

outcome, inactive:
COc1ccc(C(=O)O)cc1S(=O)(=O)Nc1cc(C(F)(F)F)ccc1N1CCCCC1
